Screening data as filed in PubChem.
In the library only some 1.8% were active in any assay of this set; here they are far more common.
HttQ103 aggreg – qHTS Multiplex Assay to Identify Dual Action Probes in a Cell Model of Huntington: Aggregate Formation (GFP); Potency, µM (top dose mostly 46.1 µM), inactives show at the top dose activity change, negative = inhibition, most hits filed as inhibitors; PC12 HttQ103-GFP aggregates, Acumen cytometry, 40 h; 220,000 tested, 1.1% active; further: on the % scale 0 is the no-effect control and ±100 the full control effect; nearly all actives have a fitted effect of over 60% in size
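Inducible Q103 Huntingtin exon 1–GFP PC12 line, 1500 cells/well in phenol red free DMEM with 5% equine and 5% calf serum. Tebufenozide 100 nM induced expression; compounds titrated; aggregates quantified by cytometry.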
HTT ATP protect – qHTS Multiplex Assay to Identify Dual Action Probes in a Cell Model of Huntington: Cytoprotection (ATP) | PC12 HTT-Q103 induced, cytoprotection, ATP luminescence, 40 h | Potency, µM (highest dose often 56.4 µM), for the others: cytoprotection (ATP increase), actives largely listed as activators | 230,000 tested, 0.14% active | AID 1471, 2008; further: % of control where 0% means no effect; nearly all actives have a fitted effect of over 45% in size
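Compounds added alongside 100 nM tebufenozide, which induces toxic Q103 huntingtin exon 1-GFP in stable PC12 cells; surviving cells quantified by luminescent ATP measurement. Medium: phenol red-free DMEM, 5% equine and 5% calf serum.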
L3MBTL1 block – qHTS Assay for the Inhibitors of L3MBTL1; 230,000 tested, 0.66% active; Potency, µM (highest dose often 57.1 µM), inactives show at the top dose activity, negative = inhibition, hits mostly inhibitors; AlphaScreen L3MBTL1–H3K9me1 peptide binding; further: on the % scale 0 is the no-effect control and ±100 the full control effect; nearly all actives have a fitted effect of over 60% in size
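L3MBTL1 50 nM + b-AHA-H3(1-15)K9me1 75 nM, 30 min RT; compound added, 30 min RT; streptavidin donor/Ni-chelate acceptor beads 10 ug/mL each final, 30 min RT dark; AlphaScreen read.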
KDM4E inh – qHTS Assay for Inhibitors of Human Jumonji Domain Containing 2E (JMJD2E); Lysine-specific demethylase 4E (Homo sapiens), B2RXH2; JMJD2E catalytic domain, FDH-coupled NADH fluorescence (FDH is formaldehyde dehydrogenase); Potency, µM (series often up to 57.1 µM), for inactives: at the top dose activity change, negative = inhibition, usual class: inhibitors; 230,000 tested, 1.6% active; active means well fitted inhibition curve with a large enough effect, not every such curve was filed as active; inconclusive means small, poorly fitted or top-dose-only effect, or another doubt; inactive means no such curve, though single readings can be large or run the other way;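 further: 0% = wells with enzyme and -100% = buffer wells without enzyme; nearly all actives have a fitted effect of over 50% in size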
The depositor's hits bear a star; ? = inconclusive; / = not tested or not shown; ! = not confirmed by another sample; [ ] = dose if it differs, or a comment. Unless noted, the call rests on the fitted dose curve; in most records, active means well fitted curve in the direction sought with a large enough effect; inconclusive means small, poorly fitted or top-dose-only effect, or another doubt; inactive means no such curve, though single readings can be large; an effect the other way counts as inactive or inconclusive. Potency means the concentration at half of the fitted maximal effect.

SMILES	HttQ103 aggreg	HTT ATP protect	L3MBTL1 block	KDM4E inh
O=C(Nc1cccc(S(=O)(=O)N2CCCCCC2)c1)c1cc(=O)c2ccccc2o1	20µM*	-39%	29%	-27%
CCCn1c(-c2ccc(F)cc2)nc2c(NC3CC4CCC(C3)N4C)nc(C)nc21 (stereo not drawn)	/	-39%	/	?
Cc1ccc(C2C(C=Nc3c(C)n(C)n(-c4ccccc4)c3=O)=C(c3ccccc3)Oc3ccccc32)cc1 (stereo not drawn)	22µM*	-38%	-15%	8%
Cc1cc(C)cc(N2C(=O)CC(Sc3nnnn3-c3ccccc3)C2=O)c1 (stereo not drawn)	?	-70%	6%	-7%
CN(c1ncnc(N)c1[N+](=O)[O-])C1CCS(=O)(=O)C1 (stereo not drawn)	4.5µM*	-12%	4%	-7%
c1ccc2c(NCCN3CCOCC3)nc(-c3ccoc3)nc2c1	/	5%	/	/
CC1(C)Cc2[nH]c(=S)c(C#N)cc2CO1	8%[9.22 µM]	2%	5%	13µM*
CCOc1ccc(C(C)NC(=S)NC2CCCCC2)cc1 (stereo not drawn)	0.56µM*	9%[10 µM]	8%	-4%
Cc1nc(N2CCOCC2)c2nc(-c3ccccc3)n(CCCN3CCCCC3C)c2n1 (stereo not drawn)	/	16%	/	?
CN(C)c1ncnc2ccc(-c3cccc(NS(C)(=O)=O)c3)cc12	/	-131%	/	/
CC1=NN(c2ccccc2)C(=O)C1N=Nc1ccc(N)cc1 (stereo not drawn)	-19%	-25%[10 µM]	25µM*	14µM*
CCCCCCCC[n+]1c(C)n(-c2ccccc2)c2ccc(NC(C)=O)cc21	10µM*	-36%	-3%	?
COc1ccc(C(=O)N/N=C/c2cccc3cccnc23)cc1	?	-89%	?	?
CCCC/C(O)=N\S(=O)(=O)c1ccc(N=NN(C)C)cc1	-1%	27%[10 µM]	1%	8.9µM*
Cc1oc2c(c1C(=O)N1CCC(C)CC1)C(=O)c1ccccc1C2=O	7.1µM*	/	-5%	0%
COc1cccc([C@H](O)Cn2cc(-c3cccc(CON=C(C)C)c3)nn2)c1	/	1%[10 µM]	/	/
CN1CC(O)C2=CC(=O)C(=O)C=C21 (stereo not drawn)	/	-59%	/	/
CN1CCN(C(=S)NC(=O)c2ccc(C(C)(C)C)cc2)CC1	-17%	16%[10 µM]	3%	6%
O=C(CSc1nc2ccccc2c(=O)n1CCCN1CCOCC1)Nc1ccc(Br)cc1	/	/	-2%	/
CC(Oc1ccc(O)cc1)(P(=O)(O)O)P(=O)(O)O	/	9%	/	1.6µM*
Cc1cc(=O)[nH]c(SCCCOc2ccccc2Cl)n1	?	-18%	/	2%
CCOC(=O)c1sc(NC(=O)c2cccnc2)c(C#N)c1C	-14%	-14%	4%	3%
O=C1C(Nc2ccccc2)=C(N2CCCCC2)C(=O)c2ccccc21	?	-71%	-18%	-7%
Cc1ccccc1-n1c(C)cc(/C=C2/C(=N)N3C(c4ccccc4)=CSC3=NC2=O)c1C	6%	-15%[10 µM]	-10%	?
CC(=O)c1cccc(NC(=O)NNC(=O)c2ccc(Cl)cc2Cl)c1	11µM*	-23%	8%	4%
SMILES	HttQ103 aggreg	HTT ATP protect	L3MBTL1 block	KDM4E inh
Cc1ccc(C(=O)NNC(=O)CCCN2C(=O)/C(=C/c3ccccc3Cl)SC2=S)cc1	35µM*	/	4%	?
CCCCC1=CC2=CC(=O)C(C)(OC(=O)CC)C(=O)C2=CN1Cc1ccco1 (stereo not drawn)	10%[9.22 µM]	-25%[10 µM]	/	22µM*!
CCCCN(c1ccccc1)c1ncnc(N)c1[N+](=O)[O-]	7.1µM*	13%	1%	12%
Cc1ccc(NC(=S)NNC(=O)c2nn(C)c(C)c2Cl)cc1	-15%	-3%	0%	13µM*
C[C@@H]1C(=O)O[C@@H]2C[C@@]34[C@H]5C[C@@H](C(C)(C)C)[C@@]36[C@@H](OC(=O)[C@@H]6O)O[C@]4(C(=O)O5)[C@@]12O	/	1%	/	/
CO/N=C/c1ccc(N2CCN(C(=O)c3cccc(C(F)(F)F)c3)CC2)c([N+](=O)[O-])c1	?	12%[10 µM]	-30%	-2%
O=C(Nc1ccc(Br)cc1Cl)NC1CC1	18µM*	-19%	0%	4%
O=c1c(O)c(-c2ccc(O)c(O)c2)oc2c(OC[C@H]3O[C@@H](O)[C@@H](O)[C@H](O)[C@@H]3O)c(O)cc(O)c12	/	0%	/	/
COc1cc(C/C=C\c2ccccc2)c(OC)cc1O	/	-193%	/	?
CC1NC(=O)NC1CCCCCC(=O)Nc1ccc(F)c(Cl)c1 (stereo not drawn)	-20%	-24%	0.32µM*	3%
COc1ccc(CN(C(=O)Cc2c[nH]c3ccccc23)C(C(=O)NC2CCCCC2)c2ccc(C)o2)cc1 (stereo not drawn)	?	-3%[10 µM]	-1%	-2%
CCOC(=O)c1c(/N=C/c2ccc(C)cc2O)sc2c1CCC2	11%	13%[10 µM]	-1%	1%
Cc1cc2nc3ccc(=[N+](C)C)cc-3sc2cc1N	-37%[9.22 µM]	-35%[10 µM]	-38%	14µM*
NC(=O)c1ccc(N=Nc2c(-c3ccccc3)[nH]n(-c3ccccc3)c2=O)cc1	0%	-3%	-5%	8%
Cc1nn(-c2ccccc2)c(N)c1Sc1cccc([N+](=O)[O-])c1	-16%	18%[10 µM]	-7%	-11%
Cc1cc(=O)n(C)c2ccc(S(=O)(=O)N3CCOCC3)cc12	/	/	8%	/
Cc1nc2cc(NCc3ccccc3O)ccc2n1Cc1ccccc1	7%[9.22 µM]	10%[10 µM]	-15%	40µM*
Cc1ccc(C(=O)OCc2nc3ccsc3c(=O)[nH]2)o1	/	/	-4%	/
N#CC1=C(S)N(c2ccccc2)C(c2ccc(-c3cc(Cl)ccc3Cl)o2)NC1=O (stereo not drawn)	?	23%[10 µM]	-13%	-10%
O=[N+]([O-])c1ccc(/C=N/N=C/c2ccc([N+](=O)[O-])o2)o1	6%[9.22 µM]	-179%	?	14µM*
Cc1ccc(-c2nc(C(Cl)Cl)c3ccccc3n2)cc1	0.89µM*	-80%[10 µM]	/	1%
C[C@@](Cc1ccc(O)c(O)c1)(NN)C(=O)O	9%	-134%	4%	3.5µM*!
CC1=NN(c2ccccc2)C(=O)C1N=Nc1ccccc1 (stereo not drawn)	-10%	/	-28%	7%
Cc1ccc(C(=O)C(c2ccccc2)N2Cc3ccccc3C2=N)cc1 (stereo not drawn)	16µM*	20%[10 µM]	?	6.3µM*
CC(=O)[C@@H]1CC[C@@H]2[C@@H]3C[C@H](C)C4=CC(=O)CC[C@@]4(C)[C@H]3[C@H](O)C[C@]21C	-20%[20.6 µM]	-31%[17.1 µM]	/	-1%[25.5 µM]
CC(=O)NC(c1ccco1)c1cc(F)c2cccnc2c1O (stereo not drawn)	/	/	14µM*	/
COc1ccc(/C=C2/CCc3ccccc3C2=O)cc1CN1CCOCC1	0%	/	-7%	-16%
Cn1c(/C=N/Nc2nc3ccccc3[nH]2)nc2ccccc21	?	-138%	-28%	-8%
CC(C)(C)C(=O)NC(=S)NNC(=O)c1sc2ccccc2c1Cl	10µM*	-27%[10 µM]	1%	-13%
